# ChEMBL document CHEMBL4513142, “CO-ADD screening of Indiana University - Purdue University Indianapolis (USA) compounds”
# Values joined by “and” are separate entries in the source; they are usually repeats but may differ in a detail not shown here. Equal entries are not always repeated. Measured potencies and affinities stand elsewhere.
# Key:
# Klebsiella pneumoniae = settings: Concentration 32 ug.mL-1, ASSAY_TEST Inhibition of Bacterial Growth, detection method Absorption (OD600), MEDIA CAMHB, plate type 384well, NBS, CORNING #3640, time 18 hr
# Candida albicans = settings: 32 ug/mL
# Cryptococcus neoformans = settings: Concentration 32 ug.mL-1, ASSAY_TEST Inhibition of Fungal Growth, detection method Resazurin, Absorption (OD600-OD570), plate type 384well, NBS, CORNING #3640
Structure (SMILES),Inhibition (Klebsiella pneumoniae),Inhibition (Candida albicans),Inhibition (Cryptococcus neoformans),Inhibition (Klebsiella pneumoniae; 32 ug/mL),Inhibition (Cryptococcus neoformans; 32 ug/mL)
[C-]#[N+]c1ccc(C(=O)NC(CC#C)C(=O)NCCC)cc1 (stereo not given),15.5%,4.37%,-8.61%,–,–
NC(=O)[C@@H]1CCCN1C(=O)c1ccccn1,–,8.62% and 7.92%,–,13.57% and 8.38%,-5.72% and -3.53%
NC(=O)[C@H](Cc1ccccc1)NC(=O)c1c(F)c(F)c(F)c(F)c1F,–,3.95% and 8.52%,–,8.47% and 11.14%,-9.93% and -7.63%
NC(Cc1ccc(F)c(F)c1)C(=O)O.O=C(O)C(F)(F)F (stereo not given),–,1.67% and -0.02%,–,7.21% and 5.15%,-13.22% and -14.09%
O=C(NC(Cc1ccc(Cl)nc1)C(=O)O)c1ccccc1 (stereo not given),–,3.67% and 3.1%,–,9.49% and 7.67%,-7.31% and -8.02%
[C-]#[N+]c1ccc(C(=O)NC(CC)C(=O)NCCC)cc1 (stereo not given),12.56%,-0.99%,-4.7%,–,–
[C-]#[N+]c1ccc(C(=O)NC(Cc2ccc(F)cc2)C(=O)NCCC)cc1 (stereo not given),14.12%,5.24%,-1.72%,–,–
CC(C)C[C@H](NC(=O)c1ccc(Cl)cc1Cl)C(N)=O,–,4.49% and 5.39%,–,14.05% and -7.39%,-13.33% and -10.52%
C[C@H](NC(=O)c1ccccc1Cl)C(=O)O,–,4.87% and 8.5%,–,-1.23% and -3.38%,-5.22% and -11.03%
CC(C)C[C@H](NC(=O)c1cccnc1)C(N)=O,–,–,–,3.3% and -1.43%,-4.01% and -5.8%
Cc1ccc(C(=O)NC(Cc2ccc(F)cc2)C(=O)O)cc1 (stereo not given),–,–,–,-11.12% and 7.59%,-14.35% and -11.02%
COc1cc(C(=O)N[C@@H](CC(C)C)C(=O)O)ccc1O,–,4.13% and 6.65%,–,1.29% and 3.72%,-7.3% and -10.82%
Cc1ccc(C(=O)NC(Cc2ccccc2C#N)C(=O)O)cc1 (stereo not given),–,–,–,10.82% and 9.51%,-6.48% and -6.82%
O=C(Cc1cccc(Br)c1)N[C@@H](Cc1ccccc1)C(=O)O,–,–,–,7.39% and -2.64%,-5.52% and -8.87%
[C-]#[N+]c1ccc(C(=O)NC(CC=C)C(=O)NCCC)cc1 (stereo not given),4.31%,3.05%,-8.98%,–,–
CCCNC(=O)C(Cc1ccc(F)cc1)NC(=O)c1ccccc1 (stereo not given),12.41%,2.54%,-4.63%,–,–
NC(Cc1ccccc1F)C(=O)O.O=C(O)C(F)(F)F (stereo not given),–,2.11% and 3.25%,–,-4.61% and -3.52%,-7.08% and 0.99%
NC(=O)[C@H](Cc1ccccc1)NC(=O)c1cccnc1,–,6.63% and 4.08%,–,15.19% and 20.47%,-3.63% and -8.29%
CC(C)[C@H](NC(=O)c1cccc(C(F)(F)F)c1)C(=O)O,–,7.7% and 10.5%,–,-0.42% and 3.74%,-6.26% and -6.2%
NC(Cc1cccc(F)c1)C(=O)O.O=C(O)C(F)(F)F (stereo not given),–,1.58% and 1.27%,–,0.53% and 0.81%,-7.68% and -3.4%
[C-]#[N+]c1ccc(C(=O)NC(Cc2ccccc2F)C(=O)NCCC)cc1 (stereo not given),8.88%,1.53%,-7.85%,–,–
Cc1ccc(C(=O)NC(Cc2cc(F)c(F)cc2F)C(=O)O)cc1 (stereo not given),–,4.99% and 4.52%,–,7.96% and 13.51%,-10.86% and -7.35%
O=C(NC(CCCc1ccccc1)C(=O)O)c1cccc2ccccc12 (stereo not given),–,4.21% and 5.17%,–,4.24% and 7.53%,-11.3% and -10.65%
O=C(N[C@@H](Cc1ccccc1)C(=O)O)C1CCCCC1,–,–,–,1.14% and 5.62%,-13.27% and -11.08%
CCCNC(=O)C(Cc1ccccc1)NC(=O)Cc1ccccc1 (stereo not given),14.33%,5.66%,-5.77%,–,–
NC(Cc1ccccc1I)C(=O)O.O=C(O)C(F)(F)F (stereo not given),–,4.55% and 4.79%,–,3.96% and 4.88%,-7.57% and -7.31%
NC(Cc1ccc(F)cc1)C(=O)O.O=C(O)C(F)(F)F (stereo not given),–,1.28% and -0.06%,–,1.77% and -4.38%,6.08% and -8.37%
CCCNC(=O)C(Cc1ccccc1)NC(=O)c1ccc(F)cc1 (stereo not given),15.24%,2.91%,-7.35%,–,–
[C-]#[N+]c1ccc(C(=O)NC(Cc2ccc(C(F)(F)F)cc2)C(=O)NCCC)cc1 (stereo not given),13.54%,5.79%,-3.04%,–,–
CCCNC(=O)C(Cc1ccccc1C)NC(=O)c1ccc(C(F)(F)F)cc1 (stereo not given),12.54%,0.78%,-3.03%,–,–
